The values that follow come from the supplement of paper PMC11006884.

About 6,500 targets were measured; listed, in parts, are those with a hit and a random draw of the rest. About 2% of all pairs of compound and target were hits.

Sequence of UniProt Q06547 (Q06547 whole entry): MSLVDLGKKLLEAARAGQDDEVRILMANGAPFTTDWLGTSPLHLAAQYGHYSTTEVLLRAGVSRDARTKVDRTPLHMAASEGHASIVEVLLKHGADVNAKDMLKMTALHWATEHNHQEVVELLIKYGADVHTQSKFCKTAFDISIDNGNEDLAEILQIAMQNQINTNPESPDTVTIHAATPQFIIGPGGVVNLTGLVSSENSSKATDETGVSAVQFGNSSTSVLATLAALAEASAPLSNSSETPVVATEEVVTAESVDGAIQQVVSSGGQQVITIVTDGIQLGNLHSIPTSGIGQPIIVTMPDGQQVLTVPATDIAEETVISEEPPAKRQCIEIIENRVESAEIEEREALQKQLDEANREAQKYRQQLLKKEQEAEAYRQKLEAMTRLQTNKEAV
Sequence of UniProt P62633 (P62633 whole entry, looked up): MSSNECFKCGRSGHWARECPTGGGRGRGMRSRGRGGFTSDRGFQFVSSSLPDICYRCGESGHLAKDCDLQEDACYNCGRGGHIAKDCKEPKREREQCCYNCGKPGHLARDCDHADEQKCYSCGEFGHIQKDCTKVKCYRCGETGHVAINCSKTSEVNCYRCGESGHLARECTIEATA
Sequence of UniProt Q14C86 (Q14C86 whole entry, looked up): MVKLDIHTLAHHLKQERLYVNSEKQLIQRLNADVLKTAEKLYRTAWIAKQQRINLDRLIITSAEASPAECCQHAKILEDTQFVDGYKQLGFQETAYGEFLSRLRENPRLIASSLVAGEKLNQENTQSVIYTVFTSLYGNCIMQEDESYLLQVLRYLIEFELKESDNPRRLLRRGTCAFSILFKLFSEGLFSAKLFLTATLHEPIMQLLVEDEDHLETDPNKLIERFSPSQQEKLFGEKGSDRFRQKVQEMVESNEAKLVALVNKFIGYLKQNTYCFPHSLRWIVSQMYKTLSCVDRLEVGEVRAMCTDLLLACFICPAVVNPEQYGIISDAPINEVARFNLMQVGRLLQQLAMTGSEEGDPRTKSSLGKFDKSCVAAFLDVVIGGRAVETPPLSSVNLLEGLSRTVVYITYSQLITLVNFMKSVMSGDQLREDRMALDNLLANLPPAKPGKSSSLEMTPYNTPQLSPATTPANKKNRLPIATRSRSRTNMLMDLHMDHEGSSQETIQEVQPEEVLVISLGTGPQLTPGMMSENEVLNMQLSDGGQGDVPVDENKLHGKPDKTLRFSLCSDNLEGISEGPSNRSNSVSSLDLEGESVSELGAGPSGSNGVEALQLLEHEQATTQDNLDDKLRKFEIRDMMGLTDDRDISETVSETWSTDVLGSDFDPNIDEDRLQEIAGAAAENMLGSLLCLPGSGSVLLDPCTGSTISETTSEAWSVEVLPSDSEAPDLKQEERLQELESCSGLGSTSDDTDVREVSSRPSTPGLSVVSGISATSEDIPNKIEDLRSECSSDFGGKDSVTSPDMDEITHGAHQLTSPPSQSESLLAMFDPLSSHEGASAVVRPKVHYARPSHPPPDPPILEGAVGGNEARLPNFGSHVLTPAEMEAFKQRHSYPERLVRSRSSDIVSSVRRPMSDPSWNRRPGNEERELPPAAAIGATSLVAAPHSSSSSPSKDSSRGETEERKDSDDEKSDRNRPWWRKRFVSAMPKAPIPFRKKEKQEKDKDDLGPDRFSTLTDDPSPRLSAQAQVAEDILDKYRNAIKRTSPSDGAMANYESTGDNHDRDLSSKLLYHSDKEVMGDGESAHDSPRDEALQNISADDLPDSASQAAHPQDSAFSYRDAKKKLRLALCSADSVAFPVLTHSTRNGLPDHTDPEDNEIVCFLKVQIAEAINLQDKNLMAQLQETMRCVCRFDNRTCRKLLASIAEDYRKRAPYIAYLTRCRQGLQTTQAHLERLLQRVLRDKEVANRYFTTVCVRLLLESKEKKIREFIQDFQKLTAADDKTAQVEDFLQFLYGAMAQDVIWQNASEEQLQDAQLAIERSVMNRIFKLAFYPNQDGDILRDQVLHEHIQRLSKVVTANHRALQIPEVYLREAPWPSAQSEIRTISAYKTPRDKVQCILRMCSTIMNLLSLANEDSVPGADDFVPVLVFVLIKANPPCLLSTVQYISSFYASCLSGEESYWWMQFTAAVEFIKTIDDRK
Sequence of UniProt P54278 (P54278 whole entry, looked up): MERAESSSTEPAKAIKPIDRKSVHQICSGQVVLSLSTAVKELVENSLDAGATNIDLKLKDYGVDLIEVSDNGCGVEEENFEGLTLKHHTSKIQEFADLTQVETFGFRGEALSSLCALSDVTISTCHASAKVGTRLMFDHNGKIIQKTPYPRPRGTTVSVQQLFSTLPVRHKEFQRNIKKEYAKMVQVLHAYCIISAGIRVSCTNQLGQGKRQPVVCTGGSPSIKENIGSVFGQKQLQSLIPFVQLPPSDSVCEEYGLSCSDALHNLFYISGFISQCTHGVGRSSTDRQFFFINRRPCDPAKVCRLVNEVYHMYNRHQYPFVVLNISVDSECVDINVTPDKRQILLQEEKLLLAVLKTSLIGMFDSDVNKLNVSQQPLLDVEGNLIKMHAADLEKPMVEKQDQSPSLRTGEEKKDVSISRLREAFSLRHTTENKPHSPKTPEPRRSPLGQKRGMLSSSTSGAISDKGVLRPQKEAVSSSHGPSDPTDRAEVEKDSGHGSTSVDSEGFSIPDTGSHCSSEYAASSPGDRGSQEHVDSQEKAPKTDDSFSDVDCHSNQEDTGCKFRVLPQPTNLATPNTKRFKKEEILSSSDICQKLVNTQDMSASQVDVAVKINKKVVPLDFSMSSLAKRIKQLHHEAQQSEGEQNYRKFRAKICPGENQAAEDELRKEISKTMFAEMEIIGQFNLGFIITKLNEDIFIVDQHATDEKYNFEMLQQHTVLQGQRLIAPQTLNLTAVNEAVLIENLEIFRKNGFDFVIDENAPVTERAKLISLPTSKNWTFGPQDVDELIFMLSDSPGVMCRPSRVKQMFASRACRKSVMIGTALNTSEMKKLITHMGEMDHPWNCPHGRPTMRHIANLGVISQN
Sequence of UniProt Q15813 (Q15813 whole entry, looked up): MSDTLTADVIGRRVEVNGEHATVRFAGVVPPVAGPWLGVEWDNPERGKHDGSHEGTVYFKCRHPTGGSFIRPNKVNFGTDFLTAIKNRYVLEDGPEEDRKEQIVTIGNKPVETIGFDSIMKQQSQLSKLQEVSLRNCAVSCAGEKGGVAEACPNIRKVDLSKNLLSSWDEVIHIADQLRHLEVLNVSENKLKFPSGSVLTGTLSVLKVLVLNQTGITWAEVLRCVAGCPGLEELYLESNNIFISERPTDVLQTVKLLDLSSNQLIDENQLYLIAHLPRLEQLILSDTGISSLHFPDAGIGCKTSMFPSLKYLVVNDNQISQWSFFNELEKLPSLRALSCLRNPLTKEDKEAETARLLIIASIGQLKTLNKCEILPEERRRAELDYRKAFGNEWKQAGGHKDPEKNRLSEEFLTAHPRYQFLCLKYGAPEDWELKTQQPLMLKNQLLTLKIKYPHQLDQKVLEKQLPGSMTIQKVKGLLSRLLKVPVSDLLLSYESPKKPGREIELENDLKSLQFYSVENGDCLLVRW
Sequence of UniProt P85037 (P85037 whole entry, looked up): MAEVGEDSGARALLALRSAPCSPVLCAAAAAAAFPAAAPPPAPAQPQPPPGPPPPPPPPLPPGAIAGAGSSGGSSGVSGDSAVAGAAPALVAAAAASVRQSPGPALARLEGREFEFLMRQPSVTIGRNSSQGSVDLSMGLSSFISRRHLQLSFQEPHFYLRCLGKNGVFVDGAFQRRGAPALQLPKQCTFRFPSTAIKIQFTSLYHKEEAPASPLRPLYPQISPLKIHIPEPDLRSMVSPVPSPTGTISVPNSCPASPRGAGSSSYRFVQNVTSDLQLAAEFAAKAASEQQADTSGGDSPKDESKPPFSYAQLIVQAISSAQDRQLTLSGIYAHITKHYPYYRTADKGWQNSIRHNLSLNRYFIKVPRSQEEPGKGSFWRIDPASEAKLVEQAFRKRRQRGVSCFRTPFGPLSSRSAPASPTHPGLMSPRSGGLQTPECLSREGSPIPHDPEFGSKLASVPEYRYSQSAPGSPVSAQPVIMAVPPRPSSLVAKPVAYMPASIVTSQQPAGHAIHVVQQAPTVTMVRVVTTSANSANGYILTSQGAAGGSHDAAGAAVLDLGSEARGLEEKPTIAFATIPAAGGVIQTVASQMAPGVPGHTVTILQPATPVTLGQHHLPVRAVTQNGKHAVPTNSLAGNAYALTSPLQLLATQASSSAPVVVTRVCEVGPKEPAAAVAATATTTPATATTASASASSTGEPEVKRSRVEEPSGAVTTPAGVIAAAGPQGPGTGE
Sequence of UniProt Q04724 (Q04724 whole entry, looked up): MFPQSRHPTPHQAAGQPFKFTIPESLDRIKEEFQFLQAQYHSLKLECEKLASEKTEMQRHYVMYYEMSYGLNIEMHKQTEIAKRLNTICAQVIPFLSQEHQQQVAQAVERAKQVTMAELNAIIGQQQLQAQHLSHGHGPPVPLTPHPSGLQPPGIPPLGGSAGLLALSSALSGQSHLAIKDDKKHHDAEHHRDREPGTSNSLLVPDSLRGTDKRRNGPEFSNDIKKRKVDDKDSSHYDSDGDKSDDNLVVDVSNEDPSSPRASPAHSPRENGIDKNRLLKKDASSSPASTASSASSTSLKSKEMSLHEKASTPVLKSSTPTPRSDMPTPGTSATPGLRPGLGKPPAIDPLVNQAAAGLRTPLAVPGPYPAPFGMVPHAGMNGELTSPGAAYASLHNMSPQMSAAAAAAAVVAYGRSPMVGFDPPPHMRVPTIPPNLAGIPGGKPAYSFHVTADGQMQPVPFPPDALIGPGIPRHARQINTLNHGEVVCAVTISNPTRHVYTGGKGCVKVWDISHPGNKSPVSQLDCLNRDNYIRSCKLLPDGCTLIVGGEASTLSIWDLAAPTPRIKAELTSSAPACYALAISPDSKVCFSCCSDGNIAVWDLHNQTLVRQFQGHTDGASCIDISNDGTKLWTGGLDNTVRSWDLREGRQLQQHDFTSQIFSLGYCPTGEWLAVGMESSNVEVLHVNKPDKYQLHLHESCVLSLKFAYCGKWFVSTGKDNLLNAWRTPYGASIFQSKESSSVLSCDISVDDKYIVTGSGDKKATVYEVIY

Compound in this assay: COC(=O)C#Cc1ccccc1 [methyl 3-phenylpropiolate]
The experiment in a line: log2 ratio of iodoacetamide-alkyne labeling of the cysteine site, DMSO over compound (competition); higher = stronger covalent engagement of the cysteine by the compound, active = 1 or more. As to conditions: 500 µM; treatment time 1 h; system: HEK293T cell lysate. Summed up:
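For each cysteine, the log2 competition ratio is mean control-channel reporter intensity over mean compound-channel reporter intensity. HEK293T lysate (2 mg/mL) was exposed to vehicle or electrophile (500 µM, 1 h, ambient temperature), labelled with iodoacetamide alkyne (1 h), clicked to sCIP-TMT reagents, digested overnight with trypsin at 37 °C, streptavidin-enriched and analysed by Orbitrap Eclipse LC-MS/MS with FAIMS and FragPipe. Cysteines quantified in only one of three replicates, each with duplicate channels, were excluded.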
As to OGDH C802 (UniProt Q02218), the “log2 ratio of iodoacetamide-alkyne labeling” value (from here on “log2 ratio”) is -0.0839 (inactive).
Regarding CNBP C171 (UniProt P62633), the “log2 ratio” value is -0.0616 (inactive).
For TTLL12 C612 (UniProt Q14166), the “log2 ratio” value is 0.0779 (inactive).
Then DOCK11 C409 (UniProt Q5JSL3), with -0.0544 (inactive); and LLGL1 C697 (UniProt Q15334), with 0.999 (inactive).
As for FOXK1 C254 (UniProt P85037), the “log2 ratio” value was 1.18 (active).
As for MRPS11 C186 (UniProt P82912), the “log2 ratio” value was 0.527 (inactive).
UniProt Q00341_C683: the “log2 ratio” value was -0.0455 (inactive).
For the target PPA1 C270 (UniProt Q15181), the “log2 ratio” value was 0.153 (inactive).
With GAPVD1 C568 (UniProt Q14C86), the “log2 ratio” value was 0.475 (inactive).
Then UniProt Q15365_C118, with 1.72 (active); and UniProt P62241_C71, with 0.335 (inactive).
Then PAFAH1B3 C55 (UniProt Q15102), with 0.0597 (inactive).
The figure for MDC1 C1742 (UniProt Q14676) is 0.0644 (inactive); for UniProt P68431_C111 it is 0.142 (inactive).
As for SEC23B C767 (UniProt Q15437), the “log2 ratio” value is 0.00601 (inactive).
Then TLE1 C526 (UniProt Q04724), with 1.15 (active); and SORD C45 (UniProt Q00796), with -0.0713 (inactive).
Then TTLL12 C126 (UniProt Q14166), with -0.117 (inactive).
SEC23A C432 (UniProt Q15436): the “log2 ratio” value was 0.163 (inactive).
NCAPH C316 (UniProt Q15003): the “log2 ratio” value was -0.0371 (inactive).
Then GABPB1 C331 (UniProt Q06547), with 0.198 (inactive); and TBCE C371 (UniProt Q15813), with 0.185 (inactive).
Take PPP5C C11 (UniProt P53041): the “log2 ratio” value is 0.16 (inactive).
Then UniProt P84103_C6, with 0.422 (inactive).
Turning to PMS2 C798 (UniProt P54278), the “log2 ratio” value is -0.143 (inactive).
Then IAH1 C9 (UniProt Q2TAA2), with 2.43 (active).
Take IAH1 C4 (UniProt Q2TAA2): the “log2 ratio” value was 2.43 (active).
THOP1 C682 (UniProt P52888): the “log2 ratio” value is 0.174 (inactive).
Regarding UniProt Q13242_C138, the “log2 ratio” value is 0.112 (inactive).
Then UniProt Q08170_C115, with -0.0754 (inactive).
The figure for NCAPD2 C1249 (UniProt Q15021) is 0.179 (inactive); for UniProt Q02040_C549 it is 1.74 (active).
Then UniProt Q02930_C69, with 1.09 (active); and ESPL1 C294 (UniProt Q14674), with 0.577 (inactive); and NUBP1 C25 (UniProt P53384), with 2.24 (active).
